The list is not random: actives were taken first. Their share in the collection is about 3.2%.
TMEM16A inh – mouse TMEM16A channel inhibition, primary screen | 310,000 compounds, 1.2% hits | Q8BHY3 | normalized B-score (activity score, 25-100; higher = stronger inhibition) at 10 µM | HEK293 TMEM16A/YFP iodide influx fluorescence, ionomycin | AID 588511;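 active = ratio plate-corrected score three or more library SD toward inhibition, starting fluorescence score within five deviations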;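 also: score derived from kinetic fluorescence span divided by baseline fluorescence per well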
HDAC3 inhib – human HDAC3 inhibition; inhibition, % at 8.3 µM; recombinant HDAC3, fluorogenic peptide/trypsin coupled, fluorescence; 320,000 compounds, 0.15% hits; in the data active = inhibition above about 26%, passing the limit was not always enough; inconclusive = no clear call, values can overlap the other calls
ANO1 activ – activators or potentiators of mouse TMEM16A chloride channel; Q8BHY3; HEK293 TMEM16A/YFP-H148Q/I152L, iodide quench fluorescence; hits give low values; B-score at 10 µM; 340,000 compounds, 0.3% hits; AID 623877;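 active = fluorescence-ratio B-score plate-corrected deviation score at least 3 library SD below zero, with starting fluorescence score within 5 deviations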;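 also: channel opened by trigger with iodide after compound preincubation; score built on the fluorescence ratio of max minus min over baseline; more negative score means more quench and so TMEM16A activation or potentiation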
PHOSPHO1 inh – PHOSPHO1 (human) inhibition; Q8TCT1; recombinant PHOSPHO1, absorbance phosphatase assay; inhibition, % at 13.3 µM; 290,000 compounds, 1.1% hits; AID 1565; in the data active = inhibition above about 60%
CHT allo act – human CHT allosteric activation | Q9GZV3 | CHT-expressing cells, membrane potential dye, choline EC20; hits give high values; LV-AA mutant CHT in HEK293 cells | B-score at 10 µM | 310,000 compounds, 0.49% hits;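 active = initial fluorescence not abnormally high and integrated response B-score, plate-corrected, over 3 SD above library mean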
CHT inh – inhibits the human high affinity choline transporter. Q9GZV3. CHT-expressing cells, membrane potential dye, choline response; hits give low values. B-score at 10 µM. 310,000 compounds, 0.86% hits. AID 488975;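 active = B-score over 3 SD under the library average, and starting fluorescence ratio not unusually high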;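 also: choline stimulus applied at its EC90 after an EC20 pre-addition; B-score computed on integrated fluorescence ratio after choline addition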
* marks the source's active call; other numbers are inactive results; i = inactive; ? = inconclusive; . = no result given.

SMILES	TMEM16A inh	HDAC3 inhib	ANO1 activ	PHOSPHO1 inh	CHT allo act	CHT inh
CCOc1cc(N2CCOCC2)c(OCC)cc1NC(=O)COC(=O)c1ccc(Cl)cc1N	.	1.3	i	.	.	.
C=CCn1c(CCNC(=O)c2ccc(Cl)c(Cl)c2)nnc1SCCOc1ccc(OC)cc1	i	-7.4	i	-0.1	i	i
O=C(Cn1nc(C(F)(F)F)c2c1CCCC2)NCCN1CCOCC1	i	-1.8	i	14.0	i	i
CS(=O)(=O)N1CCN(C(=O)c2cc(-c3cccs3)nc3ccccc23)CC1	i	-51.3	i	14.4	i	i
COC(=O)CSC1=NS(=O)(=O)c2ccccc21	i	54.1*	i	-4.0	i	i
Cc1nc2sccn2c(=O)c1Cl	i	-1.1	i	37.9	i	i
O=C(NCc1ccccc1)c1ccc(C2SCC(=O)N2Cc2ccccc2)cc1 (stereo not drawn)	i	-1.0	i	-26.0	i	i
CC(=O)Nc1ccc(-c2sc(Nc3cccc4ccccc34)n[n+]2-c2ccccc2)cc1	i	9.2	-11.8*	15.1	i	i
Cc1ccc(C2CC(c3cccs3)n3nc(N)nc3N2)cc1 (stereo not drawn)	i	-8.8	i	10.7	i	i
CCCCSc1nc(C)cc(SCC(=O)N/N=C/c2cccc(OC)c2O)n1	100*	-1.4	i	11.5	i	i
CCOc1ccc(C(=O)Nc2ccc(N3CCN(C(C)=O)CC3)cc2)cc1[N+](=O)[O-]	i	4.9	i	8.1	i	i
COc1ccc(C(=O)NCC(=O)N/N=C/c2ccc(C)o2)cc1OC	i	56.0*	i	38.3	i	i
Cc1nn(C)c(C)c1S(=O)(=O)N1CCCC(C(=O)NC2CCCCC2)C1 (stereo not drawn)	i	7.2	i	15.5	i	i
O=C(NCc1ccc(Cl)cc1)c1n[nH]c([N+](=O)[O-])c1Cl	i	3.7	i	-5.3	i	-8.52*
Cc1nc(N2CCN(C(=O)c3ccco3)CC2)c(C#N)c2c1CCCC2	i	0.3	i	11.9	i	i
Cc1ccc(O)c(Nc2nc(-c3ccccc3)nc3ccccc23)c1	i	-5.5	i	3.1	i	i
Cc1cccc(C2C3=C(Nc4[nH]n(-c5ccccc5)c(=O)c42)c2ccccc2C3=O)c1 (stereo not drawn)	.	.	i	-29.3	.	.
C[C@H](NC(=O)c1nc[nH]c1C(=O)N[C@@H](Cc1ccccc1)C(=O)OCc1ccccc1)C(=O)OC(C)(C)C	i	31.0*	i	-41.1	i	i
C=CCOc1ccc(C2C(C(=O)c3cccs3)=C(O)C(=O)N2c2nnc(C)s2)cc1 (stereo not drawn)	i	20.3	i	.	i	i
COc1ccc(C(=O)n2nc(-c3ccco3)nc2N)cc1	i	84.1*	i	13.5	i	i
Cc1csc(N/N=C/c2ccc(O)c([N+](=O)[O-])c2)n1	i	3.7	i	93.2*	i	i
COc1ccc(CNC(=O)C2CCN(S(=O)(=O)c3cccnc3)CC2)cc1	i	-4.5	i	38.5	i	i
COc1cc(/C=C(/C#N)c2nc3ccccc3[nH]2)ccc1OC(=O)c1ccco1	i	.	-4.83*	-21.9	i	i
Cc1cccc(-n2nnnc2SCC(=O)c2cc(C)n(CC3CCCO3)c2C)c1 (stereo not drawn)	i	0.5	i	93.2*	i	i
Cc1occc1-c1nnc(SCC(=O)NCc2cccs2)n1CC1CCCO1 (stereo not drawn)	.	.	-9.53*	14.3	.	.
SMILES	TMEM16A inh	HDAC3 inhib	ANO1 activ	PHOSPHO1 inh	CHT allo act	CHT inh
CC(C)Cc1nc2oc3c(NCC(C)O)ncnc3c2c2c1CCCC2 (stereo not drawn)	i	-3.5	i	26.8	i	-7.58*
COCC(=O)N/N=C\c1cccc(OC)c1OC/C=C/c1ccccc1	i	2.0	i	-29.3	i	i
COc1ccccc1CNC(=O)CN1C(=O)NC(C)(c2ccc(C)cc2)C1=O (stereo not drawn)	i	3.1	i	-5.9	i	i
CC(C)(C)n1nc2c(c1NC(=O)Cc1cccc3ccccc13)CS(=O)C2 (stereo not drawn)	i	-7.4	i	63.2*	i	i
Oc1c(C=Nc2ccc(Cl)cn2)sc2ccccc12	i	5.7	i	6.1	i	i
C#CCOCCOCCOCCNc1nc(N2CCN(C(=O)CCCCCCCCCCNC(=O)Cn3cc(C[C@@H](C)O)nn3)CC2)nc(N2CCN(C(=O)CCCCCCCCCCNC(=O)[C@@H]([C@H](C)CC)n3cc(CCCCCN)nn3)CC2)n1	25*	22.1	i	.	i	i
CC1(c2ccc([N+](=O)[O-])cc2)NC(=O)N(CC(=O)c2ccc3c(c2)OCO3)C1=O (stereo not drawn)	i	-0.1	i	.	i	i
CC(=O)Nc1ccc(C(=O)Nc2ccc(S(=O)(=O)NCC3CCCO3)cc2)cc1 (stereo not drawn)	i	-1.8	i	-10.0	i	i
CC(=O)c1c(O)cc(C(C)C)n(-c2ccccc2)c1=O	i	-2.2	i	-0.3	i	i
CN(C)C1(CNC(=O)C2CCN(S(=O)(=O)c3cc(Cl)ccc3Cl)CC2)CCCCC1	i	-2.1	i	30.1	i	i
C=CCn1c(SCC(=O)N2CCN(c3ccc(F)cc3)CC2)nnc1-c1ccco1	25*	-1.2	i	-0.6	i	i
CCCCNc1c(-c2ccc(SC(C)CC)cc2)nc2cnccn12 (stereo not drawn)	.	31.5*	i	.	.	.
Cn1c(SCc2cc(=O)n3cc(Br)ccc3n2)nnc1C1COc2ccccc2O1 (stereo not drawn)	i	7.3	i	73.3*	i	i
C=CCc1ccccc1OCC(=O)OCCNC(=O)c1cccnc1	i	1.8	i	71.1*	i	i
O=c1c(/C=N/Nc2ccccc2)c(Sc2nnnn2-c2ccccc2)nc2ccccn12	.	.	i	93.0*	.	.
CCc1ccccc1NS(=O)(=O)c1ccc2[nH]cc(C(=O)NCC3CCCO3)c(=O)c2c1 (stereo not drawn)	i	-2.3	i	-5.3	i	i
Cc1[nH]n(-c2ccccc2)c(=O)c1C(C[N+](=O)[O-])c1ccc(Br)cc1 (stereo not drawn)	25*	2.7	i	-1.3	i	i
O=C(CCN1C(=O)/C(=C/c2ccccc2)SC1=S)NCCCN1CCOCC1	i	7.9	i	30.4	i	i
Cc1cccc(-n2c(C)cc(C=C3C(=O)c4ccccc4C3=O)c2C)c1	i	2.9	i	98.7*	i	i
CCOC(=O)c1c(S(=O)(=O)Nc2ccccn2)c(C)n(C)c1C	i	?	i	64.9*	i	i
O=C(CCc1nc(-c2ccccc2F)no1)Nc1ccc(Oc2ccccc2)cc1	100*	26.9*	i	9.2	i	i

Bioassay records: PubChem, several laboratories
